The structures appear in SMILES notation. Values joined by “and” are separate entries in the source; they are usually repeats but may differ in a detail not shown here. Identical values can stand only once. Results filed as inconclusive are left out. Entries that show only a call come without a potency. Active and inactive are the calls of the source. Unless noted, the call rests on the fitted dose curve; in most records, active means well fitted curve in the direction sought with a large enough effect in the repeat runs; inconclusive means weak or mixed curves; inactive means no such curve, though single readings can be large; an effect the other way counts as inactive or inconclusive.
Potency means the concentration at half of the fitted maximal effect.

For one assay, the target named is Estrogen receptor (Homo sapiens) (UniProt P03372). Description: qHTS assay to identify small molecule agonists of the estrogen receptor alpha (ER-alpha) signaling pathway using the BG1 cell line (AID 743079). Further: nearly all actives have a fitted effect of over 20% in size. Conditions: BG1Luc4E2 cells, ERE-luciferase agonist, 22 h; series mostly up to 70.3 µM.
Estrogen receptor (Homo sapiens), sequence (P03372 whole entry, looked up): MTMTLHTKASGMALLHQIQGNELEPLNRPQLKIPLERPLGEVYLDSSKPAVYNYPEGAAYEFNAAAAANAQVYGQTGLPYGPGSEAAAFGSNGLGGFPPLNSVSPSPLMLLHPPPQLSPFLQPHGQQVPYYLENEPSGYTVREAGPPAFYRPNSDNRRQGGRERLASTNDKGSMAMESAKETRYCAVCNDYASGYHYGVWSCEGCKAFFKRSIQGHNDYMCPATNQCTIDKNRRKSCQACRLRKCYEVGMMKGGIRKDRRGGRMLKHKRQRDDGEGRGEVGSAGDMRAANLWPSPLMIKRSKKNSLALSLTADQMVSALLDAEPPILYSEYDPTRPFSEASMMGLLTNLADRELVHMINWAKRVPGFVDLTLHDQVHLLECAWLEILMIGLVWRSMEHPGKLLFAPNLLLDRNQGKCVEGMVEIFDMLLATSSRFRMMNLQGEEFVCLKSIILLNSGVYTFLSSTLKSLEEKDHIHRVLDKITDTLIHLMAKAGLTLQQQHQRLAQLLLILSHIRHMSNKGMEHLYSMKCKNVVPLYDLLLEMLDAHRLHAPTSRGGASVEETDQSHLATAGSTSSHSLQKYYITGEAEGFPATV
In the case of `CC(C)=CCN1CC[C@]2(C)c3cc(O)ccc3C[C@H]1[C@H]2C`, the Potency is 30.6 µM (active).

As to `CN[C@@]1(c2ccccc2Cl)CCCCC1=O`, the Potency result was “inactive”.

Consider `CCNC1(c2cccs2)CCCCC1=O` (centres undefined), for which the Potency result was “inactive”.

Turning to `CNC(C)CC1CCCCC1` (centres undefined), the Potency entry was “inactive”.

Take `COc1cc([C@@H]2c3cc4c(cc3[C@@H](O)[C@H]3COC(=O)[C@H]23)OCO4)cc(OC)c1O`: the Potency result was “inactive”.

Turning to `CCCCNC(C)(C)[P+](=O)O`, the Potency result was “inactive”.

For `O=c1ccc2cc(O[C@@H]3O[C@H](CO)[C@@H](O)[C@H](O)[C@H]3O)c(O)cc2o1`, the Potency result was “inactive”.

For the molecule `C/C=C(\CC)C(=O)NC(N)=O`, the Potency is 29.8 µM (active).

On to `C[C@]12CCC(=O)C[C@@H]1CC[C@@H]1[C@@H]2CC[C@@]2(C)[C@H]1CC[C@]2(C)O`, for which the Potency is 0.15 µM (active).

Regarding `N#CC(C#N)=Cc1cc(O)c(O)c(O)c1`, the Potency entry is “inactive”.

For the molecule `O=P1(N(CCCl)CCCl)NC(OO)CCO1` (centres undefined), the Potency entry is “inactive”.

As for `COC(=O)[C@H]1[C@@H](OC(=O)c2ccccc2)C[C@@H]2CC[C@H]1N2C`, the Potency result was “inactive”.

Regarding `O=C1CN=C(c2ccccc2)c2cc(Cl)ccc2N1`, the Potency entry was “inactive”.

With `CC(C)[C@H]1C(=O)N2CCC[C@H]2[C@]2(O)O[C@](NC(=O)[C@@H]3C[C@@H]4c5cccc6[nH]cc(c56)C[C@H]4N(C)C3)(C(C)C)C(=O)N12`, the Potency is 11.9 µM (active).

On to `C[C@]12CC[C@H]3[C@@H](CCC4=C(Cl)C(=O)CC[C@@]43C)[C@@H]1CC[C@@H]2O`, for which the Potency was 1.5 µM (active).

For `CC(C)C[C@H]1C(=O)N2CCC[C@H]2[C@]2(O)O[C@](NC(=O)[C@@H]3C[C@@H]4c5cccc6[nH]cc(c56)C[C@H]4N(C)C3)(C(C)C)C(=O)N12`, the Potency result is “inactive”.

Take `C=CCC1([C@@H](C)CCC)C(=O)NC(=O)NC1=O`: the Potency result was “inactive”.

Consider `C[C@@H](Cc1ccccc1)NCCC(c1ccccc1)c1ccccc1`, for which the Potency result was “inactive”.

Regarding `CC[C@H]1[C@@H]2C[C@H]3[C@@H]4N(C)c5ccccc5[C@]45C[C@@H](C2[C@H]5O)N3[C@@H]1O` (some centres undefined), the Potency entry was “inactive”.

Consider `CC(N)Cc1ccc2c(c1)OCO2` (centres undefined), for which the Potency entry is “inactive”.

Consider `CN1c2ccccc2C(NCCCCCCC(=O)O)c2ccc(Cl)cc2S1(=O)=O` (centres undefined), for which the Potency result is “inactive”.

Consider `CN[C@]1(c2ccccc2Cl)CCCCC1=O`, for which the Potency entry was “inactive”.

On to `C[C@]12CC[C@@H]3c4ccc(OC(=O)N(CCCl)CCCl)cc4CC[C@H]3[C@@H]1CC[C@@H]2OP(=O)(O)O`, for which the Potency is 4.7 nM (active) and 16.8 nM (active).

In the case of `CC(=O)[C@@]1(O)CC[C@H]2[C@@H]3CCC4=CC(=O)CC[C@]4(C)C3(F)[C@@H](O)C[C@@]21C` (some centres undefined), the Potency result is “inactive”.

Test system in another assay: not listed separately
The assay can be described thus: qHTS assay to identify small molecule antagonists of the estrogen receptor alpha (ER-alpha) signaling pathway using the BG1 cell line (AID 743080; calls by dose curve;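 further: BG1 cells stimulated with 17beta-estradiol alongside compound; nearly all actives have a fitted effect of over 25% in size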). To be noted: BG1Luc4E2 ERE-luciferase antagonist mode, luminescence; series mostly up to 70.3 µM. The procedure, abridged: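 Luciferase inhibition measured with ONE-Glo after 30 min at RT in BG1Luc4E2 cells given test compounds and 17beta-estradiol for 21.5 h at 37 C; CellTiter-Fluor viability read in the same wells beforehand.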
A general note: qHTS replaces the single test concentration by a dilution series.
In the case of `CC(C)=CCN1CC[C@]2(C)c3cc(O)ccc3C[C@H]1[C@H]2C`, the Potency entry was “inactive”.

Take `CNC(C)CC1CCCCC1` (centres undefined): the Potency entry is “inactive”.

For `O=c1ccc2cc(O[C@@H]3O[C@H](CO)[C@@H](O)[C@H](O)[C@H]3O)c(O)cc2o1`, the Potency entry was “inactive”.

For the molecule `C[C@]12CCC(=O)C[C@@H]1CC[C@@H]1[C@@H]2CC[C@@]2(C)[C@H]1CC[C@]2(C)O`, the Potency result is “inactive”.

Regarding `Cc1nnc2n1-c1ccc(Cl)cc1C(c1ccccc1)=NC2`, the Potency was 11.9 µM (active).

`N#CC(C#N)=Cc1cc(O)c(O)c(O)c1`: the Potency entry is “inactive”.

Consider `CCCSc1cc(OC)c(CCN)cc1OC`, for which the Potency entry is “inactive”.

Consider `CC(C)[C@H]1C(=O)N2CCC[C@H]2[C@]2(O)O[C@](NC(=O)[C@@H]3C[C@@H]4c5cccc6[nH]cc(c56)C[C@H]4N(C)C3)(C(C)C)C(=O)N12`, for which the Potency result is “inactive”.

As to `Clc1ccc(C(Cn2ccnc2)OCc2csc3c(Cl)cccc23)c(Cl)c1` (centres undefined), the Potency entry was “inactive”.

On to `CC(C)C[C@H]1C(=O)N2CCC[C@H]2[C@]2(O)O[C@](NC(=O)[C@@H]3C[C@@H]4c5cccc6[nH]cc(c56)C[C@H]4N(C)C3)(C(C)C)C(=O)N12`, for which the Potency entry is “inactive”.

Regarding `C[C@@H](Cc1ccccc1)NCCC(c1ccccc1)c1ccccc1`, the Potency entry is “inactive”.

On to `CC[C@H]1[C@@H]2C[C@H]3[C@@H]4N(C)c5ccccc5[C@]45C[C@@H](C2[C@H]5O)N3[C@@H]1O` (some centres undefined), for which the Potency result is “inactive”.

For `CC(N)Cc1ccc2c(c1)OCO2` (centres undefined), the Potency result is “inactive”.

As for `CN1c2ccccc2C(NCCCCCCC(=O)O)c2ccc(Cl)cc2S1(=O)=O` (centres undefined), the Potency entry is “inactive”.

Turning to `CN[C@]1(c2ccccc2Cl)CCCCC1=O`, the Potency result is “inactive”.

For the molecule `C[C@]12CC[C@@H]3c4ccc(OC(=O)N(CCCl)CCCl)cc4CC[C@H]3[C@@H]1CC[C@@H]2OP(=O)(O)O`, the Potency entry is “inactive”.

Test system in another assay: not listed separately
Description: qHTS assay to identify small molecule antagonists of the estrogen receptor alpha (ER-alpha) signaling pathway using the BG1 cell line - cell viability counter screen (AID 743081).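 Further: compound given together with 17beta-estradiol as the ER stimulus; nearly all actives have a fitted effect of over 45% in size.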 Conditions: BG1Luc4E2 viability, CellTiter-Fluor, 22 h; series mostly up to 70.3 µM.
In the case of `CC(C)=CCN1CC[C@]2(C)c3cc(O)ccc3C[C@H]1[C@H]2C`, the Potency result is “inactive”.

For the molecule `CN[C@@]1(c2ccccc2Cl)CCCCC1=O`, the Potency result was “inactive”.

Turning to `CCNC1(c2cccs2)CCCCC1=O` (centres undefined), the Potency result is “inactive”.

For the molecule `CCC1(c2ccccc2)C(=O)NC(=O)N(C)C1=O` (centres undefined), the Potency result is “inactive”.

With `CN1CC[C@@]23CCCC[C@@H]2[C@@H]1Cc1ccc(O)cc13`, the Potency entry is “inactive”.

On to `CNC(C)Cc1ccccc1` (centres undefined), for which the Potency result was “inactive”.

For the molecule `CN[C@@H](C)Cc1ccccc1`, the Potency entry was “inactive”.

Consider `O=C1C[C@@H]2OCC=C3CN4CC[C@]56c7ccccc7N1[C@H]5[C@H]2[C@H]3C[C@H]46` (tested in a mixture with another compound), for which the Potency result is “inactive”.

As for `C/C=C(\CC)C(=O)NC(N)=O`, the Potency entry is “inactive”.

In the case of `C[C@]12CCC(=O)C[C@@H]1CC[C@@H]1[C@@H]2CC[C@@]2(C)[C@H]1CC[C@]2(C)O`, the Potency result was “inactive”.

With `Cc1nnc2n1-c1ccc(Cl)cc1C(c1ccccc1)=NC2`, the Potency entry was “inactive”.

As to `O=C(O)CCCO`, the Potency entry was “inactive”.

Turning to `Oc1ccc2c3c1O[C@H]1[C@@H](O)C=C[C@H]4[C@H](C2)NCC[C@@]341`, the Potency result was “inactive”.

In the case of `O=P1(N(CCCl)CCCl)NC(OO)CCO1` (centres undefined), the Potency entry was “inactive”.

As for `COC(=O)[C@H]1[C@@H](OC(=O)c2ccccc2)C[C@@H]2CC[C@H]1N2C`, the Potency entry was “inactive”.

Consider `C=C[C@H]1CN2CC[C@H]1C[C@H]2[C@H](OC(=O)OCC)c1ccnc2ccc(OC)cc12`, for which the Potency result is “inactive”.

Consider `C[C@]12CC[C@H]3[C@@H](CCC4=C(Cl)C(=O)CC[C@@]43C)[C@@H]1CC[C@@H]2O`, for which the Potency entry was “inactive”.

Regarding `Clc1ccc(C(Cn2ccnc2)OCc2csc3c(Cl)cccc23)c(Cl)c1` (centres undefined), the Potency entry is “inactive”.

As for `C[C@@H]1[C@@H]2Cc3ccc(O)cc3[C@@]1(C)CCN2CC1CC1`, the Potency result was “inactive”.

As for `C[C@@H]1[C@H]2Cc3ccc(O)cc3[C@]1(C)CCN2C`, the Potency result is “inactive”.

`[H+].[H+].[Hg+2].[O-]B([O-])[O-].[c-]1ccccc1`: the Potency is 5.31 µM (active).

For `C=CCC1([C@@H](C)CCC)C(=O)NC(=O)NC1=O`, the Potency result is “inactive”.

Take `c1ccc2c(c1)Sc1ccccc1N2C[C@@H]1CN2CCC1CC2`: the Potency entry is “inactive”.

Take `CC[C@H]1[C@@H]2C[C@H]3[C@@H]4N(C)c5ccccc5[C@]45C[C@@H](C2[C@H]5O)N3[C@@H]1O` (some centres undefined): the Potency result was “inactive”.

For the molecule `CC(N)Cc1ccc2c(c1)OCO2` (centres undefined), the Potency entry was “inactive”.

Take `CN1c2ccccc2C(NCCCCCCC(=O)O)c2ccc(Cl)cc2S1(=O)=O` (centres undefined): the Potency result was “inactive”.

Regarding `CN[C@]1(c2ccccc2Cl)CCCCC1=O`, the Potency result was “inactive”.

Take `C[C@]12CC[C@@H]3c4ccc(OC(=O)N(CCCl)CCCl)cc4CC[C@H]3[C@@H]1CC[C@@H]2OP(=O)(O)O`: the Potency entry was “inactive”.

Regarding `CC(=O)[C@@]1(O)CC[C@H]2[C@@H]3CCC4=CC(=O)CC[C@]4(C)C3(F)[C@@H](O)C[C@@]21C` (some centres undefined), the Potency result is “inactive”.

These data come from PubChem BioAssay (Tox21).
